# The campaign covered roughly 360,000 compounds. About 2,300 (0.64%) were called active. The sample holds actives, similar compounds and a random draw of the others, so the mix is not that of the screen. No stated cut-off is given here; in the data, active means inhibition mostly above about 40% (no sharp cut-off); inactive means mostly below about 27%.
# Biological target: Sentrin-specific protease 8 (Homo sapiens) (UniProt Q96LD8)
# Test: human SENP8 protease inhibitors, primary screen, biochemical, fluorescence, Nedd8 protein substrate, uHTS (AID 602440)
# Conditions: recombinant SENP8, Nedd8 substrate fluorescence; at 20 µM; stronger effect = higher value
# Sequence of Sentrin-specific protease 8 (Homo sapiens) (Q96LD8 whole entry, looked up): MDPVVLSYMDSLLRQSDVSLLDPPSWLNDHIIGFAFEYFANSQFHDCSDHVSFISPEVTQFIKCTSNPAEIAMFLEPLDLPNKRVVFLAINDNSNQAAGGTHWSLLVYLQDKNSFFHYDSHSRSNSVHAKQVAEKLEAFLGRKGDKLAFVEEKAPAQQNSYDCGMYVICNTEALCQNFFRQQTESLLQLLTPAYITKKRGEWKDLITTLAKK
row,SMILES,inhibition
1,N#Cc1cccc(NC(=O)CN2CCCCCC2)c1,7.3% (inactive)
2,COC(=O)c1nc2n(n1)C(c1ccc([N+](=O)[O-])cc1)C(C(=O)Nc1ccc(Cl)cc1)=C(C)N2 (stereo not given),18.3% (inactive)
3,O=C(NC1=CC(=O)c2ccccc2C1=O)c1ccccc1,44.7% (active)
4,O=C(OCC(=O)c1cccs1)c1ccc([N+](=O)[O-])o1,29.2% (inactive)
5,CCc1nnc(NC(=O)CCN(c2ccc(C)cc2)S(=O)(=O)c2ccccc2)s1,14.8% (inactive)
6,COC(=O)CCCC1=CC2=CC(=O)C(C)(OC(=O)c3cccs3)C(=O)C2=CN1CC(C)C (stereo not given),40.8% (active)
7,CCC1CCCCN1C(=O)Nc1cccc(NC(=O)N2CCCCC2CC)c1 (stereo not given),13% (inactive)
8,CCn1c(O)c(N=NC(=O)c2cccc(S(=O)(=O)N3CCCCC3)c2)c2ccccc21,28% (inactive)
9,O=[N+]([O-])c1ccccc1NCc1ccccc1Cl,46.6% (active)
10,CCN(CC)C(=O)CCC(=O)Nc1ccc(C(=O)OC)cc1,51.9% (active)
11,CCC(C)[C@H](NC(=O)N1c2ccccc2NC(=O)[C@@H]1C(C)C)C(=O)N[C@@H](Cc1ccccc1)C(=O)O (stereo not given in full),53.4% (active)
12,COc1ccc(Br)c(Cn2c(C)c(C(=O)NCc3cccs3)sc2=O)c1,3.5% (inactive)
13,COc1ccccc1S(=O)(=O)c1c(C)cc(C)[nH]c1=O,-5.8% (inactive)
14,CCN1C(=O)[C@H]2[C@@H](c3ccc(C(F)(F)F)cc3)N[C@]3(CCCN(Cc4ccc(Br)cc4)C3=O)[C@H]2C1=O,3.9% (inactive)
15,O=[N+]([O-])c1ccc(C=Nc2ccc(Cl)cc2Cl)s1,69% (active)
16,CN(C)c1ccc(Nc2c3c4c(cccc4n(C)c2=O)C(=O)c2ccccc2-3)cc1,52.7% (active)
17,C/C(N)=C(/C#N)C(=O)COC(=O)c1cc(-c2cccc(Br)c2)nc2ccccc12,-25.4% (inactive)
18,CC(=O)N1C(=O)/C(=C2\SC(=S)N(NC(=O)c3ccc(O)cc3)C2=O)c2ccccc21,53.5% (active)
19,CCNc1nc(N)nc(Oc2ccc(OCC)nn2)n1,6.3% (inactive)
20,CSCC[C@H](NC(=O)CCCn1nnc2ccccc2c1=O)C(=O)O,38.5% (inactive)
21,O=C(Nc1ccc(C(=O)NCc2ccccc2Cl)cc1)C1=CSCCO1,-35.3% (inactive)
22,O=C(O)CN1C(=O)CC(Cc2ccccc2)C1=O (stereo not given),3.4% (inactive)
23,CONC(=O)c1cc(OCC(F)(F)F)ccc1OCC(F)(F)F,21.1% (inactive)
24,Cc1ccc(NC(=S)N(CCCN2CCCC2)Cc2cccn2Cc2ccc(Cl)cc2)cc1,14.9% (inactive)
25,Cc1cccc(N(Cc2ccccc2)C(=O)c2ccccc2F)c1,10.3% (inactive)
26,COCC1CCCN(Cc2cn[nH]c2-c2cc3ccccc3o2)C1 (stereo not given),9.9% (inactive)
27,CN1C2CCC1CC(NC(=O)c1ccc([N+](=O)[O-])cc1)C2 (stereo not given),17.8% (inactive)

row,SMILES,inhibition
1,Cc1[nH]n(-c2ccccc2)c(=O)c1CCOC(=O)c1ccc(C(F)(F)F)cc1,15.4% (inactive)
2,COc1ccc(N2CCC(CNC(=S)Nc3c(C)cccc3C)C2)cc1 (stereo not given),9.9% (inactive)
3,CCCc1ccc(C(=O)COC(=O)CN2C(=O)NC3(CCCCC3C)C2=O)cc1 (stereo not given),9.6% (inactive)
4,O=C(NNc1nc(N2CCCC2)nc(N2CCCC2)n1)c1ccccc1,5.2% (inactive)
5,CN(C)c1ccc(S(=O)(=O)NCC(=O)NCC2CCCCC2)cc1[N+](=O)[O-],11.6% (inactive)
6,CC(C)Cc1nnc(NC(=O)CCc2ccccc2)s1,2.2% (inactive)
7,O=C1c2ccccc2C(=O)C1c1ccccc1,4.5% (inactive)
8,CCN(CC)C(=O)CSc1nc2ccccc2n1CC(=O)N1CCN(c2ccccc2OC)CC1,33.5% (inactive)
9,Cc1ccc(CNC(=O)C2(C(F)(F)F)C/C(=C\Cc3ccccc3)CCCO2)o1 (stereo not given),12.6% (inactive)
10,O=C(c1cccnc1)N(c1cc2sc(=O)oc2c2ccccc12)S(=O)(=O)c1ccccc1,7.7% (inactive)
11,O=C1C=C(NS(=O)(=O)c2ccccc2)C(=O)c2ccccc21,51.3% (active)
12,CC(=O)NC(Cc1ccc(F)cc1)C(=O)O (stereo not given),2% (inactive)
13,CN(C)c1nc(N)nc(Cn2nnc(-c3ccc(C(F)(F)F)cc3)n2)n1,17.2% (inactive)
14,CC(C(=O)Nc1ccccc1-c1ccccc1)N1CCOCC1 (stereo not given),3.7% (inactive)
15,Cc1cc(-c2ccccc2)nc(N2CCC(C(=O)NC34CC5CC(CC(C5)C3)C4)CC2)n1,-325% (inactive)
16,O=C(NCc1ccccc1Cl)NC(=O)c1csc([N+](=O)[O-])c1,6.1% (inactive)
17,CCc1ccccc1NC1c2ccccc2C(=O)N1c1cccnc1 (stereo not given),41% (active)
18,O=C(Cn1ccc(=O)[nH]c1=O)Nc1ccc(C(=O)O)c(O)c1,7.9% (inactive)
19,COc1ccc(OC)c(C(O)c2nc3ccccc3n2C)c1 (stereo not given),15.4% (inactive)
20,O=C(Cc1ccccc1)Nc1ccc(C(=O)Nc2ccccc2C(=O)O)cc1,-13.4% (inactive)
21,CCOc1ccc(NC(=O)c2cccc3c2C(=O)N(CC2CCCO2)C3)cc1 (stereo not given),5.6% (inactive)
22,Cc1ccc(S(=O)(=O)/N=C2\C=C(NS(=O)(=O)c3ccc(C)cc3)C(=O)c3ccccc32)cc1,89.9% (active)
23,C[C@H]1CN([C@@H](C)CO)C(=O)CCCn2cc(nn2)CO[C@@H]1CN(C)S(=O)(=O)c1ccc(-n2cccn2)cc1,8.3% (inactive)
24,Nc1ccc2[nH]c(=S)sc2c1,-81.4% (inactive)
25,Cc1ccc(C(=O)OC2CCCN(C)C2)cc1 (stereo not given),8.1% (inactive)
26,Cc1ccc(NS(=O)(=O)c2ccc(N/N=C/c3ccccc3OCC(=O)O)c([N+](=O)[O-])c2)c(C)c1,49.7% (active)
27,CC1CCCC(N2CCN(C(=O)c3ccc(F)cc3)CC2)C1 (stereo not given),7.2% (inactive)

row,SMILES,inhibition
1,Cc1ccc(S(=O)(=O)N/N=C(\c2ccccc2)C2CC2)cc1,3.3% (inactive)
2,Clc1ccc(C2[C@H]3CN(CC4CCCCC4)[C@H](c4ccccc4)C34CC2(c2cccnc2)C4)cn1 (stereo not given in full),7.6% (inactive)
3,Cn1c(N)c(C(=O)COC(=O)C23CC4CC(CC(C4)C2)C3)c(=O)n(C)c1=O,12% (inactive)
4,O=C(CSc1ccc([N+](=O)[O-])cn1)Nc1ccc(N2CCOCC2)cc1,37.7% (inactive)
5,C=CCOc1ccc(C(=O)Nc2ccccc2C(=O)N2CCCC2)cc1,0.4% (inactive)
6,Cc1ccc(NS(=O)(=O)c2ccc3c(c2)oc(=O)n3C)c(C)c1,12.2% (inactive)
7,CC(=O)Nc1ccc(OCCC[n+]2cccc(C(=O)[O-])c2)cc1,7.7% (inactive)
8,COc1cccc(N(Cc2nnc3n2CCCCC3)C(=O)Nc2ccccc2F)c1,9.7% (inactive)
9,O=C(OCC(=O)N1CCN(c2ccccc2)CC1)c1ccc([N+](=O)[O-])s1,42.9% (active)
10,NC(=O)c1ccc(N2CCOCC2)nc1,10.6% (inactive)
11,CN(C(=O)CN1C(=O)/C(=C/c2ccc(Cl)cc2)SC1=S)C1CCS(=O)(=O)C1 (stereo not given),23.9% (inactive)
12,O=C(/C=C/c1cccs1)NCc1cccnc1,-2.1% (inactive)
13,Cc1cc(C)cc(NC(=O)CCN2C(=O)c3ccccc3C2=O)c1,8.2% (inactive)
14,O=[N+]([O-])c1ccc(N2CCSCC2)cc1O,57% (active)
15,Cc1cc(C=O)c(C)n1-c1ccc(NC2CCCCC2)c([N+](=O)[O-])c1,56.6% (active)
16,CC/C(=N/Nc1ccccc1)c1cnnc(SC)n1,61.2% (active)
17,CCOC(=O)N1CCC(Nc2c(NCCCN3CCN(c4ccc(OC)cc4)CC3)c(=O)c2=O)CC1,63.9% (active)
18,CN1CCN(CC(=O)C23CC4CC(CC(C4)C2)C3)CC1,8% (inactive)
19,CCOC(=O)C1CCCCN1Cc1ccc(OC)c(OC)c1OC (stereo not given),-4.4% (inactive)
20,CCC(=O)N1CCC(C(N)=O)(N2CCCCC2)CC1,23.1% (inactive)
21,Cc1nc(C(=O)NCc2ccccc2)sc1C1(C)CC(c2cccnc2)=NO1 (stereo not given),8.5% (inactive)
22,O=C1c2ccccc2-c2ccccc2NC1O (stereo not given),14.1% (inactive)
23,COc1cc2[nH]c(=S)n(Cc3ccc(C)o3)c(=O)c2cc1OC,20% (inactive)
24,NNC(=O)CNC(c1ccccc1)c1cc(Cl)ccc1NC(=O)c1ccccc1 (stereo not given),2.6% (inactive)
25,Cc1ccc(C(=O)COC(=O)CCCC(=O)NC2CCCCC2)cc1[N+](=O)[O-],19.6% (inactive)
26,NC(=O)COC(=O)c1cc(S(=O)(=O)N2CCN(c3ccccc3)CC2)ccc1Cl,14.7% (inactive)

# Source: PubChem BioAssay AID602440 (Sanford-Burnham Center for Chemical Genomics, 2012)
